The test system of the test is VDR:RXRa (NR concentration 270 nM, RXRa partner concentration 90 nM). As to the kind of experiment: PBM binding z-score (relative to random genomic background probes); higher = stronger binding; sequences stand for … in GC…GCGATTGACAGCGTAGAATGAAGG
The protocol: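 Protein-binding microarray (Agilent 4x180K custom design, double-stranded 60-nt probes: 5' GC cap, 34-nt variable region, 24-nt constant primer region; full probe sequence given). Purified or IVT nuclear receptor:RXRα heterodimers (3:1 NR:RXRα, mostly 270:90 nM) or homodimers were incubated for 1 h in PBS with 2% milk and no ligand, then detected with Alexa488 antibodies. Fluorescence from o1-orientation probes (~5 replicates averaged) was converted to z-scores against 500 random hg19 background probes. Variable regions are seed direct-repeat (DR0–DR5) sites, all their single-nucleotide variants and half-site ablations.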
TCTTGTAGATTAATAGAGGTTAAGAAAGTGCGCT gave a PBM binding z-score of 2.11. In the case of TCTTGTAGATCAACAGGAGGTGAAGAAAGATCGA, the PBM binding z-score is 0.032. For CCTTACGCGTCAAGGTTATAGCACGGGTGGTACG the value was 0.442; for TGACCAAGGTGAAGGTCGTTGATCCCTCTGTAGA, 1.43. For GCTCGGAGGACAAGGTCAAAGCTTTGTCCGTAGA the value was 3.38; for TTACCAAGGTGAGATGAGGTCGTTGATCCAACTC, 4.7. With ACTATTAGTTTAGACGAGGGCAACCGATAGGTTG the figure was 0.8. ACTATTAGTTGAGACGAGGGCAACCAATAGGTTG had a PBM binding z-score of 0.987.

As to CCTTGGAGGACAGAAGGTCAGAGCTGTCCGCTTT, the PBM binding z-score stood at 1.12. For CGTCCAAGGTCAAAGGCCAGTGAAGAGATGACGG the value was 4.14; for TCTTGTAGATCAACAGGATGTTAAGAAAGATCGA, 0.149. For CCTTACGGGTCACTGACAGGTTATAACATTTGGA, the PBM binding z-score was 3.84. For GCTCGGAGGACAAGGTCAGATCTTTGTCCGTAGA the value was 1.61; for TCTCTTAGTTGATTAGGGCAACCGAAACAGCGGA, 0.558. With ATCTCTAGGTAAGACTCTGTTCAGTGAAGAACGC the figure was 0.234; with TCTCGGAGGACTCGAAGGTCAGAGCTTTCCAGAG, 0.759. TAGCCTAGGTCATGGGCAAGTATACCACGCGAAC: the PBM binding z-score came out at 2.13.

In turn, GCGACTGGGGCCAAGCAGGTTACCATAAGGTTGG registered a PBM binding z-score of 0.713.

For AGAATGAGGTTATCCGTAGATCAGGGAAGAAAGT, the PBM binding z-score is 1.44.

For CGTCCAAGGTCAGCAGGTCAGTGATAGCGACGTG, the PBM binding z-score amounted to 3.91.

The sequence TATACAGGGTCAAAGGCGAGAGTACGAATGTCGA displayed a PBM binding z-score of 4.59. With ACAGACAGGTGATGAAGGTAAATCAGGCTATCAT the figure was 0.133; with AGTCAAAGTTCAGGAAGAGGTAACGTAAAGCACG, 2.96; with GCTCGGAGGACAAGGTCATAGCTTTGTCCGTAGA, 3.33. For CCTACTTGGCCATTCAGAGGTCATTGATCATATG the value was 4.04. For CCAACTGGGCCAAGGTCATTGATCAGTCAAAGCA the value was 3.1.

Turning to CATCAAAGTTCAAGGTAACGTAACAGAAAGCAGC, the PBM binding z-score was 4.01. For AGAATGAGATTATTAAGATCAGGGAATTGCGGTC the value was -0.494. With GCTGCTAGGTCAACTAATGGTCAGCTAAAGCTCG the figure was 1.35; with CGTCCAAGGTCAGCAGGTCAGTGAGAGCGACGTG, 4.04. For CCTAGTTGGTCAGGAGGTCACACACCGGATATGA the value was 4.06. In the case of TTACCAAGGTGAAGCTCGTTGATCCCTCTGTAGA, the PBM binding z-score was -0.103. With ATCGTAAGGTCGAAGGTGAGTATACCCACCCGAA the figure was 2.04.

Sequence CCTACTGGGCCTTCAGGTCATTGATATCAACGTT displayed a PBM binding z-score of 1.45.

CCTAGTTGGTCAGGAGGTCACACAGCGGATATGA registered a PBM binding z-score of 3.94. With CAAACTAGGTCACCGGAAGGTCAAAGCCCGCATG the figure was 5.79.

GCTTACTGGTCAAAGGTTATAGCATGAATAGAAT came in with a PBM binding z-score of 2.42. With GCATATAGGTAATACAAGGCGAAAGTCCGATTGT the figure was -0.126.

As to CTTCCAAGGTGAACAAGGTCGTTGATTACTATTC, the PBM binding z-score amounted to 6.21. With CCTTGCGGGTCACGAGGTTATAGCACGACGAGCG the figure was 4.93.
